Test results from PubChem BioAssay (Tox21).
Records with an inconclusive call do not appear. Active and inactive are the calls of the source. Unless noted, calls come from the whole dose curve.

Columns and labels:
[1] = Nuclear factor erythroid 2-related factor 2/antioxidant responsive element (Nrf2/ARE) small molecule agonists: qHTS cell viability counter screen in human keratinocytes (AID 1919968; active = well fitted curve in the direction sought with a large enough effect in the repeat runs; an effect the other way counts as inactive or inconclusive; note: nearly all actives have a fitted effect of over 55% in size)
How it was run: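 After a 5 h attachment period, ARE-reporter keratinocytes were dosed with compounds in DMSO and then cultured 23 h at 37 C. Cell viability came from CellTiter-Fluor signal read after a further 1 h.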

[2] = Nuclear factor erythroid 2-related factor 2/antioxidant responsive element (Nrf2/ARE) small molecule agonists: luciferase reporter gene qHTS assay in human keratinocytes (AID 1919969); note: nearly all actives have a fitted effect of over 35% in size
[3] = target: Gonadotropin-releasing hormone receptor (Homo sapiens) (UniProt P30968); assay: Human gonadotropin-releasing hormone receptor (GnRHR) small molecule agonists, calcium flux assay in GnRHR-HEK293 cells (AID 1920063); note: nearly all actives have a fitted effect of over 35% in size
How it was run: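 We seeded human GnRHR-expressing HEK293 cells for 18 hours, loaded them with calcium dye for an hour at 37 C, added test compounds, and recorded fluorescence intensity kinetically for three minutes.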

[4] = target: KiSS-1 receptor (Homo sapiens) (UniProt Q969F8); assay: Human kisspeptin (KISS1R) small molecule agonists, calcium flux assay in KISS1R-HEK293 cells (AID 1920064; active = well fitted curve in the direction sought with a large enough effect in the repeat runs; an effect the other way counts as inactive or inconclusive)
How it was run: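 Kinetic calcium assay, 1 s sampling over 3 min at Ex/Em 480/540, in HEK293 cells engineered with human KISS1R; compounds delivered in DMSO after 1 h dye loading.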

[5] = G protein-coupled receptor (GPCR) small molecule agonists, calcium flux assay: HEK293 wild type cell line counter screen (AID 1920065)
How it was run: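 Calcium-sensitive dye, loaded 1 h at 37 C into cells cultured 18 h, reports compound-evoked calcium release as fluorescence (Ex/Em 480/540), measured over 3 min. Agonist mode; 15-point titrations, triplicate.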

[6] = p53 small molecule agonists, cell-based qHTS assay with human liver microsomes (AID 1963577);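 note: p53 response element beta-lactamase reporter cells with liver microsomes plus NADPH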
How it was run: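 Metabolically competent format: test substances, human liver microsomes and NADPH (both 0.5 mg/mL final) incubated with p53RE-bla cells 16 h at 37 C. Beta-lactamase reporter signal then quantified by fluorescence.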

[7] = p53 small molecule agonists, cell-based qHTS assay with rat liver microsomes (AID 1963578)
How it was run: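 Each plate received p53RE-bla cells, then compound, then rat liver microsomes and NADPH (both 0.5 mg/mL final). Plates were held 16 h at 37 C, and beta-lactamase activity was detected with LiveBLAzer over 2 h.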

[8] = p53 small molecule agonists, cell-based qHTS assay with human liver microsomes: qHTS cell viability counter screen (AID 1963579); note: nearly all actives have a fitted effect of over 45% in size
How it was run: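 Tox21 library compounds, delivered from DMSO stocks, were tested on p53RE-bla cells together with 0.5 mg/mL human liver microsomes and 0.5 mg/mL NADPH (final) over 16 h at 37 C; CellTiter-Glo luminescence served as the cytotoxicity measure.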

[9] = p53 small molecule agonists, cell-based qHTS assay with rat liver microsomes: qHTS cell viability counter screen (AID 1963580); note: nearly all actives have a fitted effect of over 45% in size
How it was run: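 Intracellular ATP, by CellTiter-Glo luminescence, defines viability. HCT-116 p53RE-bla cells, 4,000 per well, were compound-treated in the presence of rat liver microsomes and NADPH for 16 h at 37 C.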

[10] = p53 small molecule agonists, cell-based qHTS assay: qHTS cell viability counter screen (AID 1963581); note: nearly all actives have a fitted effect of over 45% in size
How it was run: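 Following 5 h attachment, HCT-116 p53RE-bla cells took up compound for 16 h at 37 C; the reporter was read with B/G FRET substrate (2 h RT), and viability then via CellTiter-Glo ATP luminescence.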

[11] = p53 small molecule agonists, cell-based qHTS assay (AID 1963582; active = well fitted activation curve with a large enough effect in the signal ratio in the repeat runs, not every such curve was filed as active; the % refers to the signal ratio)
How it was run: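 In this cell-based concentration-response screen, a p53 response element drives beta-lactamase; cells received DMSO-borne compounds after 5 h culture and were incubated a further 16 h before FRET substrate development.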

[12] = cAMP Responsive Elements (CRE) small molecule agonists, cell-based qHTS assay (AID 1963590)
How it was run: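 A CRE-responsive beta-lactamase reporter in HEK 293T cells was used. Treatment ran 3 h at 37 C; detection used LiveBLAzer B/G FRET substrate for 2 h at room temperature.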

[13] = cAMP Responsive Elements (CRE) small molecule antagonists, cell-based qHTS assay (AID 1963591; active = well fitted inhibition curve with a large enough effect in the signal ratio in the repeat runs, not every such curve was filed as active; the % refers to the signal ratio)
How it was run: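 HEK293T cells carrying a CRE-driven beta-lactamase reporter receive compound and NKH477 (0.25 uM final) for 3 h. Fluorescence from LiveBLAzer B/G FRET substrate is read after 2 h at room temperature.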

[14] = target: Beta-2 adrenergic receptor (Homo sapiens) (UniProt P07550); assay: Adrenergic beta2 receptor (ADRB2) small molecule antagonists, cell-based qHTS assay (AID 1963592); note: series mostly up to about 92 µM; nearly all actives have a fitted effect of over 50% in size
How it was run: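 Cells (CHO, stable ADRB2 overexpression) incubated 18-20hr at 37C; compounds added from DMSO; agonist mix (1nM isoproterenol, 100uM IBMX, 25uM Ro-20-1724) added; 0.5hr RT; d2-cAMP and anti-cAMP-cryptate added; 1hr RT; 665/615 nm read.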

[15] = target: D(2) dopamine receptor (Homo sapiens) (UniProt P14416); assay: Dopamine D2 receptor (DRD2) small molecule agonists, cell-based qHTS assay (AID 1963594); note: nearly all actives have a fitted effect of over 35% in size
How it was run: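 cAMP accumulation in DRD2-HEK293 cells measured by HTRF after 1 h detection; compounds added 10 min before NKH477 (200nM […]) forskolin-analogue stimulation, 30 min at room temperature, with Ro20-1724 present at 0.1 mM final.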

[16] = target: D(2) dopamine receptor (Homo sapiens) (UniProt P14416); assay: Dopamine D2 receptor (DRD2) small molecule antagonists, cell-based qHTS assay (AID 1963595; active = well fitted inhibition curve with a large enough effect in the signal ratio in the repeat runs, with a control signal flat; the % refers to the signal ratio)
How it was run: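 In this cell-based antagonist screen, compounds act for 10 min at room temperature before a 30 min challenge with 12 nM quinpirole and 200 nM NKH477. cAMP is quantified by HTRF competition in DRD2-HEK293 cells containing 0.1 mM Ro20-1724.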

[17] = target: Beta-2 adrenergic receptor (Homo sapiens) (UniProt P07550); assay: Adrenergic beta2 receptor (ADRB2) small molecule agonists, cell-based qHTS assay (AID 1963593);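 note: CHO cells stably overexpressing human ADRB2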
How it was run: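 CHO cells stably over-expressing ADRB2 were plated overnight at 37C, then dosed with compounds plus a stimulation mix containing 100uM IBMX and 25uM Ro-20-1724 for 0.5hr at room temperature. cAMP was measured by HTRF competition, 1hr.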

Measured: Potency

KiSS-1 receptor (Homo sapiens), sequence (Q969F8 whole entry, looked up): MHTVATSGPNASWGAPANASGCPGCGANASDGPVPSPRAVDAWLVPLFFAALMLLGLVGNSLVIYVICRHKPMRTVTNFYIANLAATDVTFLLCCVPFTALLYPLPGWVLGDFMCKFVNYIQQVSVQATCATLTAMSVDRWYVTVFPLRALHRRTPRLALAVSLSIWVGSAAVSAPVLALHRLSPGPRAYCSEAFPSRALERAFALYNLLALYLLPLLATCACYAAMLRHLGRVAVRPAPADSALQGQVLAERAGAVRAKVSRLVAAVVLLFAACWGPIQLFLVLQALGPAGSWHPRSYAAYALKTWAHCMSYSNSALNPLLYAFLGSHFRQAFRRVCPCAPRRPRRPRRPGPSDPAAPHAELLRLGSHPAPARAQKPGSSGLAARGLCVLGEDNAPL
D(2) dopamine receptor (Homo sapiens), sequence (P14416 whole entry, looked up): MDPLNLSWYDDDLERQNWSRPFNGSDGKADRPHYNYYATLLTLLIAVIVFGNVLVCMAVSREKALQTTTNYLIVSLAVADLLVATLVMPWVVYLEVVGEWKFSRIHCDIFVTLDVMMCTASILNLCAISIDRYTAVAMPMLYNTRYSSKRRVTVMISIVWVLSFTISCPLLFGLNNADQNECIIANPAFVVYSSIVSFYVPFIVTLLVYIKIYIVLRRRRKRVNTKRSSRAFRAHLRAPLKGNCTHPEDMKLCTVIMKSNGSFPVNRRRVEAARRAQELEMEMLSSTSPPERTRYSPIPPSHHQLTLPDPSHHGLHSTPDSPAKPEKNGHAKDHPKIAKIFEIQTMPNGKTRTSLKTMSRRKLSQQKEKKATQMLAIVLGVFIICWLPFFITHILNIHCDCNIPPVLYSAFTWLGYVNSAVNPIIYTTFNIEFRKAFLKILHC
Beta-2 adrenergic receptor (Homo sapiens), sequence (P07550 whole entry, looked up): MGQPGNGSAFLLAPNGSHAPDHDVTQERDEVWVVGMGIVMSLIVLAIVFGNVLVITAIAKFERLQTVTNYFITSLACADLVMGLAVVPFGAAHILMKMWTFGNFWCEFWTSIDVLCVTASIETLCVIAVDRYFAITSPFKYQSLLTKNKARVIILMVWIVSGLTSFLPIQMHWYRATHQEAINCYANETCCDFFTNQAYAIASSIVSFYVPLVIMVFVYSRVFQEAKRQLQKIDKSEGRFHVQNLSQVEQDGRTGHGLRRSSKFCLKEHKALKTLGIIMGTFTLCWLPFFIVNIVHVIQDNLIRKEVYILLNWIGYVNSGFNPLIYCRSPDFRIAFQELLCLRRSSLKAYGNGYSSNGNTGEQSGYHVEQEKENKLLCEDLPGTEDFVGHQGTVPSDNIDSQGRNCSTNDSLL
Gonadotropin-releasing hormone receptor (Homo sapiens), sequence (P30968 whole entry, looked up): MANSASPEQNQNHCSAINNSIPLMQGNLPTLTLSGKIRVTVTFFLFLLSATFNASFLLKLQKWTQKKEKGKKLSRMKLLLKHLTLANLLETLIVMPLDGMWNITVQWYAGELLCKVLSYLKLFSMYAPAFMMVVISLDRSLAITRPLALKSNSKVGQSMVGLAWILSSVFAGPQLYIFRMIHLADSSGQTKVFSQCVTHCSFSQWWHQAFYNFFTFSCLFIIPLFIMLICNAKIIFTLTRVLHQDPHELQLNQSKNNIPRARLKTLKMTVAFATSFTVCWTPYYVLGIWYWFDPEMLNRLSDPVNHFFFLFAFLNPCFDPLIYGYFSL

CC(=O)CCCCn1c(=O)c2c(ncn2C)n(C)c1=O
not listed: [17]
inactive: all other assays above

CC(C)NNC(=O)c1ccncc1
not listed: [12]
inactive: all other assays above

O=C1OCCN1/N=C/c1ccc([N+](=O)[O-])o1
not listed: [14] | [15]
inactive: all other assays above

Cc1ccc(C(=O)c2ccc(CC(=O)O)n2C)cc1
not listed: [12]
inactive: all other assays above

COc1ccc([C@@H]2Sc3ccccc3N(CCN(C)C)C(=O)[C@@H]2OC(C)=O)cc1
not listed: [13]
inactive: all other assays above

Cc1cccc(C)c1OCC(C)N (stereo unspecified)
not listed: [13] | [14] | [15]
inactive: all other assays above

CC(C)(C)NC[C@H](O)COc1cccc2c1CCCC2=O
not listed: [14] | [17]
inactive: all other assays above

CCN1CCN(c2cc3c(cc2F)c(=O)c(C(=O)O)cn3C2CC2)CC1
not listed: [12] | [13] | [14] | [17]
inactive: all other assays above
